Only some compounds are listed: those with a hit (about 4.7% of all), similar ones and a draw of the others.
PfHsp90 set2 – growth inhibition of PfHsp90-expressing yeast, primary screen, antimalarial PfHsp90 inhibitor project, S. cerevisiae, BacTiter-Glo luminescence, single point, set 2 | AID 504621, 2011 | inhibition, % at 9.4 µM | 310,000 compounds, 0.32% hits | BacTiter-Glo ATP, 48 h; yeast lacking PDR1 and PDR3 efflux regulators;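 active = every replicate shows inhibition above about 80%, whatever the replicate mean, limit read from the data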;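 also: 0% = DMSO neutral controls and 100% = 20 µM radicicol positive controls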
tim10-1 inh – growth inhibitors of tim10-1 mutant yeast, primary screen, luminescence, uHTS; 330,000 compounds, 2.2% hits; S. cerevisiae tim10-1 ts strain growth, BacTiter-Glo, 24 h; inhibition, % at 20 µM;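 active = inhibition of at least 40%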;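 also: mutant grown at 25 °C; 0% = DMSO wells with yeast and 100% = wells holding no yeast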
Calb FLC – C. albicans growth inhibition with fluconazole, primary screen, CaCi-2 strain, Alamar Blue fluorescence. growth inhibition, % (no concentration beside the values). C. albicans CaCi-2 (fluconazole-resistant clinical isolate) + fluconazole, 48 h. AID 1979, 2009. 300,000 compounds, 0.57% hits;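 active = growth inhibition above about 58% in most replicates, limit read from the data, passing the limit was not always enough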;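 also: all wells also contain fluconazole at 8 µg/ml as a sub-toxic cotreatment; 0% = median of DMSO wells and 100% = median of geldanamycin control wells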
SKKanGAS inh – S. pyogenes SKKanGAS growth inhibitors in kanamycin, primary screen, streptokinase expression inhibitor project, SKKanGAS strain, BacTiter-Glo luminescence. 6 h. AID 1662, 2009. 300,000 compounds, 1.3% hits. inhibition, % at 7.5 µM;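 active = mean replicate score, as percent of positive control median, at least 50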;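 also: strain carries kanamycin resistance gene driven by streptokinase promoter and grows in 40 µg/ml kanamycin; loss of luminescence reflects streptokinase promoter inhibition or plain growth inhibition; 0% = median of DMSO wells and 100% = positive control at its reference dose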
tim23-1 inh – growth inhibitors of tim23-1 mutant yeast, primary screen, luminescence, uHTS. 330,000 compounds, 1.3% hits. S. cerevisiae tim23-1 growth, BacTiter-Glo luminescence, 24 h. AID 463212, 2010. inhibition, % at 20 µM;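 active = growth inhibition of the mutant yeast at or above 50%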;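 also: temperature-sensitive mutant grown at 25 °C; plate controls were DMSO-treated mutant yeast for no effect and medium wells lacking yeast for full effect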
TIM10 inh – growth inhibitors of isogenic TIM10 control yeast, primary screen, counter-screen for tim10-1 yeast inhibitor project, luminescence, uHTS. inhibition, % at 10 µM. 330,000 compounds, 1.4% hits. S. cerevisiae TIM10 strain growth, BacTiter-Glo luminescence, 24 h;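 active = inhibition of 40% or more at the single tested concentration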;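 also: wild-type TIM10 isogenic control strain grown at permissive 25 °C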
* = called active by the depositor.

For CC1(C(=O)O)CC12c1ccccc1-c1ccccc12 (stereo not given) the results were PfHsp90 set2 30.
For CCCCn1c(O)c(/C=N/NC(=O)c2ccncc2)c(=O)[nH]c1=S the results were PfHsp90 set2 -4, tim10-1 inh -31, Calb FLC -1, SKKanGAS inh 106*, tim23-1 inh -9 and TIM10 inh -17.
`CCCCCCn1c(=O)c(C(=O)Nc2nnc(C)s2)c(O)c2ccccc21` gave tim10-1 inh 10, Calb FLC -1, SKKanGAS inh -6, tim23-1 inh 8 and TIM10 inh 3.
For O=C(N/N=C/c1c(O)n(CCC2=CCCCC2)c(=O)[nH]c1=O)c1ccccc1 the results were PfHsp90 set2 2, tim10-1 inh 11, Calb FLC 26, SKKanGAS inh 62*, tim23-1 inh -5 and TIM10 inh 5.
Screening Cc1nn(-c2ccccc2)c(Cl)c1C1C(C#N)=C(N)Oc2c1c(=O)oc1ccccc21 (stereo not given) returned PfHsp90 set2 -38, tim10-1 inh 21, Calb FLC -5, SKKanGAS inh 108*, tim23-1 inh 26 and TIM10 inh 14.
`Clc1ccc(CSC(Cn2ccnc2)c2ccc(Cl)cc2Cl)cc1` (stereo not given) gave PfHsp90 set2 90*, tim10-1 inh -37, tim23-1 inh 5 and TIM10 inh -167.
For O=C(Nc1ccccc1)N1Cc2ccccc2-n2nncc2C1 the results were PfHsp90 set2 -10.
Cc1ccccc1[N+](=O)[O-] was read as PfHsp90 set2 8, tim10-1 inh 5, tim23-1 inh 13 and TIM10 inh -1.
Cc1ccccc1CN1CCCN(Cc2ccc(Cl)cc2)S1(=O)=O was read as PfHsp90 set2 3, tim10-1 inh 11, Calb FLC -3, SKKanGAS inh 63*, tim23-1 inh 21 and TIM10 inh 7.
CC1(C)C(C(=O)N2CCN(c3ccc(Cl)cc3)CC2)C1(C)C was read as PfHsp90 set2 2, tim10-1 inh 21, SKKanGAS inh 2, tim23-1 inh 24 and TIM10 inh 11.
Oc1ccc(O)c2c1C1(Cl)C(Cl)=C(Cl)C2(Cl)C1(Cl)Cl was read as PfHsp90 set2 107*.
Cc1ccsc1/C=C1\C(=O)NC(=S)N(C)C1=O was read as PfHsp90 set2 -6, tim10-1 inh 18, Calb FLC 3, SKKanGAS inh -6, tim23-1 inh 22 and TIM10 inh 10.
For COC(=O)C1=C(c2cccc(OCc3ccccc3)c2)C[C@@H]2CC[C@H]1N2C(=O)NCc1cc(C)oc1C(F)(F)F the results were PfHsp90 set2 22, tim10-1 inh 17, tim23-1 inh 16 and TIM10 inh 6.
`CN1C(=O)/C(=C/c2ccc(Cl)s2)C(=O)NC1=S` gave PfHsp90 set2 94*, Calb FLC 7 and SKKanGAS inh 0.
`CN1CCN(c2ccc([N+](=O)[O-])c3no[n+]([O-])c23)CC1` gave PfHsp90 set2 -263, Calb FLC 8 and SKKanGAS inh 104*.
`Cc1nc(C)c(C(=O)NN=Cc2ccc(N(CCCl)CCCl)cc2)s1` gave PfHsp90 set2 -23.
CN1C2CCC1C(COC(=O)c1ccccc1)C(O)C2 (stereo not given) was read as PfHsp90 set2 -6, tim10-1 inh 16, Calb FLC -6, SKKanGAS inh -5, tim23-1 inh -2 and TIM10 inh -27.
For O=C(/C=C/c1c[nH]c2ccccc12)c1c(O)n(CCc2ccccc2)c(=O)[nH]c1=O the results were PfHsp90 set2 -12, tim10-1 inh -10, Calb FLC 0, SKKanGAS inh 85*, tim23-1 inh 4 and TIM10 inh -8.
CCN1CCN(CC(c2ccccc2)c2ccccc2)CC1 was read as PfHsp90 set2 -12, tim10-1 inh 5, Calb FLC -19, SKKanGAS inh 5, tim23-1 inh 5 and TIM10 inh -4.
`O[C@@H]1CCCN2CCc3c([nH]c4ccccc34)[C@H]12` gave PfHsp90 set2 12, Calb FLC -4 and SKKanGAS inh 98*.
Screening CC1Oc2cc3c(-c4c(O)cc(O)c5c(O)c6c(cc45)OC(C)C(C)C6=O)c(O)cc(O)c3c(O)c2C(=O)C1C (stereo not given) returned PfHsp90 set2 -41, tim10-1 inh 6, Calb FLC -12, SKKanGAS inh 107*, tim23-1 inh 24 and TIM10 inh 0.
Screening NC(=Nc1ccccc1)NN=Cc1c[nH]c2ccccc12 returned PfHsp90 set2 -6.
Screening Clc1ccc(COC(Cn2ccnc2)c2ccc(Cl)cc2Cl)cc1 (stereo not given) returned PfHsp90 set2 83*, tim10-1 inh -26, SKKanGAS inh 74*, tim23-1 inh 49 and TIM10 inh -91.
For CC1=CC2OC3CC4OC(=O)C=CC=CC(=O)OCCC(C)C(O)C(=O)OCC2(CC1)C4(C)C31CO1 (stereo not given) the results were PfHsp90 set2 105*.
`C[C@]12CC[C@@H](O)CC1=CCC1C2CC[C@@]2(C)C1C[C@@H](F)[C@H]2O` (stereo not given in full) gave PfHsp90 set2 8.
For CC(C)(C)N1CC(C(=O)c2ccccc2)C1c1ccccc1 (stereo not given) the results were PfHsp90 set2 -3.
`Clc1ccc(CO/N=C(\Cn2ccnc2)c2ccc(Cl)cc2Cl)c(Cl)c1` gave tim10-1 inh 33, SKKanGAS inh 96*, tim23-1 inh -41 and TIM10 inh -72.
Screening CCCCCn1c(=O)c(C(=O)Nc2nc(CC(=O)OCC)cs2)c(O)c2ccccc21 returned PfHsp90 set2 -26, tim10-1 inh 5, Calb FLC -26, SKKanGAS inh 71*, tim23-1 inh 9 and TIM10 inh -1.
`COc1ccc(-n2c(/C=C/c3cccc(F)c3)nc3ccccc3c2=O)c(OC)c1` gave PfHsp90 set2 -24, Calb FLC 8 and SKKanGAS inh 11.
`CCCCn1c(=O)c(C(=O)Nc2ncccc2C)c(O)c2ccccc21` gave PfHsp90 set2 -23, tim10-1 inh -5, Calb FLC -4, SKKanGAS inh 107*, tim23-1 inh 9 and TIM10 inh -14.
For CCCC12CN3CCN(C1)CC(CCC)(C3)C2=O the results were PfHsp90 set2 -1, tim10-1 inh 5, Calb FLC 5, SKKanGAS inh -1, tim23-1 inh -6 and TIM10 inh -22.

Screening results from PubChem.
